In all, about 52,000 compounds went through this assay and about 4,300 (8.3%) were called active. No stated cut-off is given here; in the data, active means survival mostly below about 52% (no sharp cut-off); inactive means mostly above about 56%. Only a selection was taken, and actives are over-represented in it overall.
test system: DeltatarO mutant; test: S. aureus survival, RN4220 and DeltatarO strains – OD600, teichoic acid synthesis inhibitors, primary screen (AID 463173); details: S. aureus RN4220 wild type/DeltatarO growth, OD600, 18 h, active compounds read low, screened at 18.75 µg/mL (by protocol)

| SMILES | survival |
| --- | --- |
| Brc1ccc(-c2cc3c(N4CCN(c5ccccc5)CC4)nccn3n2)cc1 | 194% (inactive) |
| CCCCC(CC)CNC(=O)C1CCC(CNS(=O)(=O)c2cccc3nsnc23)CC1 (stereo not given) | 65% (inactive) |
| N#C/C(=C/c1ccccc1Cl)c1nc(-c2cc3ccccc3oc2=O)cs1 | 81% (inactive) |
| O=C(NCc1ccncc1)C1CCN(C(=O)c2cccc(Cl)c2)CC1 | 74% (inactive) |
| Cc1ccc(-c2nnc(SCc3ccccc3C#N)o2)cc1 | 69% (inactive) |
| CCNC(=O)NC1(C(=O)N2CCC(Cc3ccccc3)CC2)CCCCC1 | 87% (inactive) |
| COC(=O)CN1C(=O)CSc2ccc(S(=O)(=O)Nc3cc(C)ccc3C)cc21 | 25% (active) |
| COc1ccccc1CCNC(=O)Cc1c(C)c2ccc(O)cc2oc1=O | 57% (inactive) |
| COc1ccc(-c2ccc3c(N)c(C(=O)NCc4ccc(Cl)cc4)sc3n2)cc1 | 79% (inactive) |
| Cc1ccc2c(CN3CCN(C(=O)c4ccc(Br)cc4)CC3)cc(=O)oc2c1 | 51% (inactive) |
| CCn1c(C(=O)Nc2cc(C)cc(C)c2)cc2sc(Cl)cc21 | 109% (inactive) |
| CCOC(=O)c1cnc2ccc(OC)cc2c1Nc1cccc(C(C)=O)c1 | 9% (active) |
| O=C(Nc1ccc(Cl)c(C(F)(F)F)c1)C(Cc1ccccc1)NS(=O)(=O)c1ccc(Br)s1 (stereo not given) | 82% (inactive) |
| CCOc1ccc(NC(c2ccc(Cl)cc2)c2nnc(-c3cccc(F)c3)o2)cc1 (stereo not given) | 90% (inactive) |
| CCN(CC)CCNC(=O)c1c2c(nc3ccccc13)C(=O)N(C1CCCCC1)C2 | 94% (inactive) |
| Cc1ccc(CNCc2ccc3c(c2)n(C)c(=O)n3C)cc1 | 92% (inactive) |
| Cc1ccn2c(c1)nc(=O)c1cc(S(=O)(=O)N3CCC(C)CC3)c(Cl)cc12 | 87% (inactive) |
| O=C(Cn1ncc2c3ccccc3n(Cc3cccc(Cl)c3)c2c1=O)NCCC1=CCCCC1 | 90% (inactive) |
| O=C(CSC1=Nc2ccccc2N=C(c2ccc(F)cc2)C1)NCc1ccc(Cl)cc1 | 72% (inactive) |
| COC(=O)c1ccc([C@H]2Nc3ccc(S(=O)(=O)Nc4ccc(C)cc4)cc3[C@H]3C=CC[C@H]32)cc1 | 60% (inactive) |
| CCOC(=O)c1cc(-c2ccc(OC)cc2)n(CCC(=O)Nc2cccc(C(C)=O)c2)c1C | 64% (inactive) |
| CCOc1ccccc1NC(=O)Cn1c(=O)n(Cc2nc(C)no2)c(=O)c2ccccc21 | 81% (inactive) |
| CC(C)OCCCNC(=O)C(=O)Nc1c2c(nn1-c1ccccc1)CS(=O)(=O)C2 | -5% (active) |
| Cc1ccc2oc(-c3ccc(C)c(NC(=O)c4ccc5c(c4)OCCO5)c3)nc2c1 | 48% (inactive) |
| O=C(Nc1cc(Cl)cc(Cl)c1)c1ccc(F)c(S(=O)(=O)N2CCN(c3ccccc3F)CC2)c1 | 84% (inactive) |

| SMILES | survival |
| --- | --- |
| COc1cccc(NC(=O)c2oc3ccccc3c2NC(=O)c2ccccc2C)c1 | 43% (active) |
| Cc1cccc(OCC(=O)Nc2nonc2-c2ccc(Br)cc2)c1C | 68% (inactive) |
| O=C(Cn1c(=O)c2cccn2c2ccccc21)Nc1cc(F)ccc1F | 44% (inactive) |
| CCOC(=O)c1c(NC(=O)CCCOc2ccccc2C)sc2c1CCC(C)C2 (stereo not given) | 16% (active) |
| CC1CCC(NC(=O)CN2CCC(n3nnc4ccccc43)CC2)CC1 (stereo not given) | 76% (inactive) |
| Cc1ccc(-n2c(-c3ccco3)nc3c(cnn3-c3ccc(C)cc3)c2=O)cc1 | 81% (inactive) |
| COC(=O)CN1C(=O)CSc2ccc(S(=O)(=O)Nc3cccc(Br)c3)cc21 | 37% (active) |
| CC1=CC(C)C(/C=N/O)C(C)C1 (stereo not given) | 94% (inactive) |
| O=C(COc1ccccc1-c1nc(-c2ccccc2)no1)Nc1ccc([N+](=O)[O-])cc1 | 44% (active) |
| CCOc1ccc(-c2c(C)nn3c(C)c(C(=O)Nc4ccccc4C(=O)OC)cnc23)cc1OCC | -4% (active) |
| Clc1ccc(-c2nc3ncccn3c2Nc2ccc3c(c2)OCCO3)cc1 | 89% (inactive) |
| Cc1c(Cl)cccc1NC(=O)c1cc(S(=O)(=O)N2CCCCC2)cn1C | 99% (inactive) |
| COc1ccc(-n2c(=O)c3c4c(sc3n(Cc3cc(C)ccc3C)c2=O)CN(C(C)=O)CC4)c(OC)c1 | 93% (inactive) |
| Cn1c(=O)n(C)c2cc(CNCc3ccccc3)ccc21 | 88% (inactive) |
| C=CCn1c(NC)nc2c1c(=O)[nH]c(=O)n2C | 105% (inactive) |
| Cc1ccc(-c2noc(CN(C(=O)COc3cc(C)cc(C)c3C)C(C)C)n2)cc1 | -3% (active) |
| NC(=O)c1nc(-c2ccc(F)c(F)c2)nc2c1[nH]c(=O)n2-c1cccc(Cl)c1 | 86% (inactive) |
| CCN1c2ccccc2-c2nc(SCC(=O)Nc3ccc(C)c(Cl)c3)ncc2S1(=O)=O | 25% (active) |
| Cc1ccc(-c2cn3c(n2)sc2cc(C(=O)NCCCN4CCCCC4)ccc23)cc1 | -3% (active) |
| Cc1ccccc1CCNC(=O)C1CCN(c2nc3ccccc3nc2C(F)(F)F)CC1 | 72% (inactive) |
| COc1cccc(CNC(=O)CCc2nc(-c3ccc(C)cc3)no2)c1 | 145% (inactive) |
| Cc1ccc(NC(=O)N2CCN(c3nnc(C)c4c(C)n(-c5ccccc5)nc34)CC2)cc1Cl | 94% (inactive) |
| CC(=O)c1cccc(NC(=O)CN2C=NS(=O)(=O)c3ccc(C)cc32)c1 | 89% (inactive) |
| COc1cc(OC)c(N(C)C(=O)c2sc3nc4n(c(=O)c3c2C)CCCC4)cc1Cl | 53% (inactive) |
| Cc1cc(C)cc(OCCSc2nc(-c3ccc(C(C)(C)C)cc3)nc3cc(=O)[nH]n23)c1 | 83% (inactive) |

| SMILES | survival |
| --- | --- |
| COc1cc(-c2cc3n(C)c(C)c(CCC(=O)NC4CCC(C)CC4)c(=O)n3n2)cc(OC)c1OC (stereo not given) | 101% (inactive) |
| O=C(CN1CCN(c2ccc(F)cc2)CC1)N1CCCC1 | 83% (inactive) |
| COc1ccc(CCNC(=O)Cn2cc(C(=O)c3ccc(Cl)cc3)c(=O)c3ccc(C)nc32)cc1OC | 79% (inactive) |
| COc1ccc(-c2nc3ccccc3o2)cc1NC(=O)C(C)(C)Oc1ccc(Br)cc1 | 4% (active) |
| CCn1c(=O)c(C(=O)Nc2cc(OC)c(OC)c(OC)c2)nc2ccccc21 | 89% (inactive) |
| Cc1cccc(NC(=O)C2CCCN(S(=O)(=O)c3c(C)noc3/C=C/N(C)C)C2)c1C (stereo not given) | 84% (inactive) |
| Cc1cc(C)cc(NC(=O)C2CCN(S(=O)(=O)c3cccc(-c4noc(C)n4)c3)CC2)c1 | -5% (active) |
| Cc1ccc(-c2nnn(CC(=O)N(CC(=O)NCC3CCCO3)C3CCN(Cc4ccccc4)CC3)n2)o1 (stereo not given) | 83% (inactive) |
| CCOC(=O)c1cccc(NC(=O)CCc2c(C)nc3cc(-c4ccc(Cl)cc4)nn3c2C)c1 | 35% (active) |
| COc1ccc(/C=C2\SC(=S)N(CCC(=O)NCCO)C2=O)cc1 | 104% (inactive) |
| CCOC(=O)c1ccccc1NC(=O)Cn1c(=O)n(Cc2ccccc2)c(=O)c2c(C)c(C)sc21 | 84% (active) |
| Cc1ccc(-n2ccn(CC(=O)c3ccc(F)cc3)c(=O)c2=O)cc1C | 69% (inactive) |
| Cc1ccc(C(c2nnnn2Cc2ccccc2)N2CCC(C)CC2)cc1 (stereo not given) | 70% (inactive) |
| CCOc1ccc(C(=O)Nc2nnc(S(=O)(=O)Nc3ccccc3)s2)cc1 | 34% (active) |
| COc1ccc(CCNc2oc(COc3cccc(C)c3)nc2C#N)cc1OC | 95% (inactive) |
| Cc1ccc(-c2nc3n(n2)C(=O)CC(c2ccc(C)cc2)S3)cc1 (stereo not given) | 90% (inactive) |
| O=C(CSc1nc2ccsc2c(=O)n1Cc1ccccc1F)NCc1ccccc1 | 122% (inactive) |
| Cc1ccc2oc(-c3cc(NC(=O)CC(C)C)ccc3Cl)nc2c1 | 87% (inactive) |
| Cc1scc(CN2CCN(c3ccc(F)cc3)CC2)c1C | 64% (inactive) |
| CCOC(=O)C1=C(CN2CCN(c3ccccc3F)CC2)NC(=O)NC1c1ccc(OC)cc1 (stereo not given) | 70% (inactive) |
| COCCNC(=O)C(=O)NCC(c1cccnc1)N1CCN(c2ccccc2OC)CC1 (stereo not given) | 64% (inactive) |
| Cc1ccc(CNC(=O)c2cc(=O)c3cc(C)c(C)cc3o2)cc1 | 77% (inactive) |
| Cc1ccccc1CS(=O)(=O)Cc1ccc(C(=O)NCCc2ccc(Cl)cc2)o1 | 76% (inactive) |
| CC(C)(C)C1CCc2onc(C(=O)Nc3sc4c(c3C(N)=O)CCCC4)c2C1 (stereo not given) | 45% (active) |
| CN1CCN(S(=O)(=O)c2ccc(Br)c3ccccc23)CC1 | 99% (inactive) |

| SMILES | survival |
| --- | --- |
| COc1ccc(Br)cc1CNC(=O)CSc1n[nH]c(-c2ccccc2)n1 | 73% (inactive) |
| COc1ccc(/C=C/C(=O)Nc2sc3c(c2C(N)=O)CCCC3)cc1 | 58% (inactive) |
| Cc1cccc2cc(CN(Cc3ccco3)C(=O)N3CCOCC3)c(Cl)nc12 | 85% (inactive) |
| COc1ccc(-c2nc3n(n2)C(c2ccc(OC)cc2)C(C(=O)Nc2cccnc2)=C(C)N3)cc1 (stereo not given) | 89% (inactive) |
| COC(=O)c1ccccc1NC(=O)Cn1c(=O)cc(-c2ccccc2)c2c(C)nn(C)c21 | 89% (inactive) |
| Cc1cc(NC(=O)c2ccc(Br)o2)cc(-c2nc3ccccc3o2)c1O | 98% (inactive) |
| N#C/C(=C\c1ccccc1F)c1nc2ccccc2c(=O)[nH]1 | 66% (inactive) |
| C=C(C)c1cccc(C(C)(C)NC(=O)N2CCCC2)c1 | 111% (inactive) |
| CC(C)(C)NC(=O)c1cccc(NC(=O)c2ccco2)c1 | 101% (inactive) |
| CC(=O)Nc1cc2c(cc1C(=O)c1ccccc1)OCCO2 | 108% (inactive) |
| CC(=O)N1CCc2cc(CNC(=O)Cc3ccc(F)cc3)ccc21 | 94% (inactive) |
| Cc1cc(C(=O)Nc2ccccc2C(=O)O)c(C)o1 | 66% (inactive) |
| CCn1nc(CCC(=O)O)c2ccccc2c1=O | 80% (inactive) |
| CCn1c2ccccc2c2cc(CN3CCN(Cc4ccco4)CC3)ccc21 | 81% (inactive) |
| Cc1cccc(C(=O)Nc2sc3c(c2C(=O)NC(C)C)CCCC3)c1 | 46% (active) |
| Cc1cccc(-c2nc(CSc3nncn4c3cc3sccc34)c(C)o2)c1 | 75% (inactive) |
| Cc1ccccc1OCCSc1nc2ccc(NC(=O)c3ccco3)cc2s1 | 25% (active) |
| COCCn1c(SCC(=O)c2ccc(F)cc2)nc2cc(C(=O)NC3CCCC3)ccc2c1=O | 94% (inactive) |
| CCOC(=O)C1CCCN(S(=O)(=O)c2ccc(OC)cc2)C1 (stereo not given) | 76% (inactive) |
| COc1ccc(CCNC(=O)c2ccc(Cn3c(SCc4ccccc4)nc4cccnc43)cc2)cc1 | 92% (inactive) |
| COc1ccccc1NC(=O)Cn1c(=O)n(Cc2ccccc2)c(=O)c2sc3ccccc3c21 | 68% (active) |
| Cc1cccc(OCc2cc(=O)n3c4c(sc3n2)CCCC4)c1C | 131% (inactive) |
| CCC(=O)N1CCc2cc(Br)cc(S(=O)(=O)NCCc3ccccc3)c21 | 43% (active) |
| CCOc1ccc(C2C(C(N)=O)=C(C)Nc3nc(-c4cccc(Cl)c4)nn32)cc1OC (stereo not given) | 74% (inactive) |
| Cc1ccc(CNC(=O)CN2C(=O)CCn3nc(-c4ccccc4)cc32)cc1 | 72% (inactive) |

— PubChem BioAssay AID463173 (ICCB-Longwood Screening Facility, Harvard Medical School, 2010)
